proKLK7 act: activators of human kallikrein-7 zymogen | AID 652039 | hit rate 0.9% among 370,000 | activation, % at 7 µM | purified proKLK7, EDANS-DABCYL substrate fluorescence; 100% is mature enzyme control, 0% vehicle;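 active means activation above the mean of all tested compounds plus 3 SD, computed per campaign excluding outliers beyond control limits, cut at about 13% in these data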
Target sequence (P49862 whole entry, looked up): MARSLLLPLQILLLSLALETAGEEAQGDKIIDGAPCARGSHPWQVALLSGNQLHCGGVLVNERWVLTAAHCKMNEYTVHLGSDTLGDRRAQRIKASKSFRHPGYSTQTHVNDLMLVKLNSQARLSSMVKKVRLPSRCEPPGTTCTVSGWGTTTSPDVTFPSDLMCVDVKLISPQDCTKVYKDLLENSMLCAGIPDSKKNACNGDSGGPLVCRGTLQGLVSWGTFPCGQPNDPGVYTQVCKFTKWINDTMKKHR
ADAM10 inh: ADAM10 inhibition, QFRET primary screen. recombinant ADAM10, EDANS/DABCYL FRET peptide cleavage, 3 h. hit rate 0.62% among 370,000. inhibition, % at 7 µM;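 active means inhibition above a per-campaign cutoff equal to the mean of compounds falling between control-based bounds plus 3 SD, cut at about 20% in these data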;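 further: 0% = DMSO wells while the 100% control is not disclosed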
ADAM17 inh: inhibitors of human ADAM17; recombinant ADAM17, EDANS/DABCYL FRET peptide cleavage; hit rate 0.83% among 370,000; AID 720648; inhibition, % at 6.95 µM; P78536;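 active means inhibition above the mean of compounds lying between control limits plus 3 SD, set per campaign, cut at about 8.5% in these data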;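 further: 0% = DMSO-only wells as the low control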
V-ATPase pHluor: yeast V-ATPase proton transport regulation by pHLuorin. S. cerevisiae, pHLuorin cytosolic pH fluorescence. response, % at 10 µM. hit rate 0.37% among 350,000; in the data active means response mostly above about 7.3%, no sharp cut-off; inactive means mostly below about 5.4%; further: actives read high
ADAM10 confirm: human ADAM10 inhibition, confirmation | inhibition, % at 6.95 µM | ADAM10 QFRET peptide cleavage, EDANS fluorescence | shares compounds with ADAM10 inh | hit rate 1% among 2,100;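 active means inhibition above about 20% chosen separately for each screening run, limit read from the data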;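 further: 0% = DMSO wells and 100% = marimastat wells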
ADAM17 counter: counter-screen for ADAM10 exosite inhibitors: inhibitors of human ADAM17. shares compounds with ADAM10 inh. ADAM17 QFRET peptide cleavage, EDANS fluorescence. inhibition, % at 6.95 µM. hit rate 0.5% among 2,100. AID 743214;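 active means mean triplicate inhibition above the solvent-only control wells' mean plus 3 SD, cut at about 12% in these data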;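 further: 0% = DMSO wells and 100% = marimastat wells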
* = called active by the depositor. Shown are actives, neighbours in structure and some others; about 2.3% of the full set was active somewhere.

How did COc1cc(NC(=O)COc2ccccc2[N+](=O)[O-])ccc1NC(=O)c1cccs1 do in these assays?
proKLK7 act: 1; ADAM10 inh: -5; ADAM17 inh: -11; V-ATPase pHluor: -4

Results for O=C(/C=C/c1ccccc1)Nc1ccc(NC(=O)c2cccs2)cc1 ?
proKLK7 act: 1; ADAM10 inh: 22*; ADAM17 inh: -2; V-ATPase pHluor: 2; ADAM10 confirm: 2; ADAM17 counter: 1

What do the screens show for `COc1cc(C2c3c(-c4cc(Cl)c(C)cc4O)n[nH]c3C(=O)N2Cc2cccnc2)ccc1O` (stereo not given)?
proKLK7 act: 0; ADAM10 inh: 21*; ADAM17 inh: 5; V-ATPase pHluor: 5; ADAM10 confirm: 1; ADAM17 counter: -1

How did COc1cc(C(=O)OCn2nnc3ccccc3c2=O)cc(OC)c1OC do in these assays?
proKLK7 act: 0; ADAM10 inh: 1; ADAM17 inh: -1; V-ATPase pHluor: -2

What do the screens show for `CC(C)C(=O)N[C@H]1[C@H](O)CCC[C@@]12C(=O)N(Cc1ccccc1)c1ccccc12`?
proKLK7 act: -1; ADAM10 inh: -2; ADAM17 inh: 3

Results for CC1(C)C=Cc2c(ccc3c2OC[C@H](c2ccc(O)cc2O)C3)O1 ?
proKLK7 act: 1; ADAM10 inh: 28*; ADAM17 inh: 8; V-ATPase pHluor: -1; ADAM10 confirm: 13; ADAM17 counter: 3

How did COc1ccc(-c2n[nH]c(C)c2-c2ccc(Cl)cc2)c(O)c1 do in these assays?
proKLK7 act: 0; ADAM10 inh: 20*; ADAM17 inh: 8; V-ATPase pHluor: 0; ADAM10 confirm: 5; ADAM17 counter: 3

What do the screens show for `O=C(CSc1nnc(COc2ccc(F)cc2)o1)N1c2ccccc2CCc2ccccc21`?
proKLK7 act: 0; ADAM10 inh: 20*; ADAM17 inh: 8; V-ATPase pHluor: 0; ADAM10 confirm: 7; ADAM17 counter: 2

How did Cc1cc(N2CCNC[C@H]2C)ccc1N1C[C@@H](C)O[C@@H](C)C1 do in these assays?
proKLK7 act: 1; ADAM10 inh: -6; ADAM17 inh: -2

Results for Cc1ccccc1Cn1ccc(NC(=O)c2cnn3c2NC(c2ccccc2)CC3C(F)(F)F)n1 (stereo not given) ?
proKLK7 act: 0; ADAM10 inh: 21*; ADAM17 inh: 5; V-ATPase pHluor: -1; ADAM10 confirm: 4; ADAM17 counter: 1

What do the screens show for `O=C(c1cccc(Cl)c1)N1CCC(=O)N([C@H](COCc2cccc(Cl)c2)Cc2ccccc2)CC1`?
proKLK7 act: 0; ADAM10 inh: 20*; ADAM17 inh: 7; ADAM10 confirm: 4; ADAM17 counter: 1

How did C[C@H](NC(=O)c1nc[nH]c1C(=O)NCC(=O)OCc1ccccc1)C(=O)OC(C)(C)C do in these assays?
proKLK7 act: 0; ADAM10 inh: 7; ADAM17 inh: 2; V-ATPase pHluor: 0

Results for C(=C\c1ccccc1)/C=N/Nc1nc2ccccc2s1 ?
proKLK7 act: -1; ADAM10 inh: 26*; ADAM17 inh: 4; V-ATPase pHluor: 0; ADAM10 confirm: 23*; ADAM17 counter: 8

How did COc1cccc(C2NC(=S)NC(C)=C2C(C)=O)c1 (stereo not given) do in these assays?
proKLK7 act: 0; ADAM10 inh: -4; ADAM17 inh: 0

How did O=C(N/N=C/c1ccc(N2CCOCC2)c([N+](=O)[O-])c1)c1ccc(F)cc1 do in these assays?
proKLK7 act: 0; ADAM10 inh: -3; ADAM17 inh: -3; V-ATPase pHluor: 2

How did Nc1c(-c2ccccc2)c(CSc2nc3ccccc3[nH]2)nn1-c1cccc(Cl)c1 do in these assays?
proKLK7 act: -4; ADAM10 inh: -1; ADAM17 inh: 2; V-ATPase pHluor: -2

What do the screens show for `COC(=O)C[C@H]1CC[C@H]2[C@H](COc3ccc(NC(=O)c4ccccc4F)cc3C(=O)N2C)O1`?
proKLK7 act: 1; ADAM10 inh: -1; ADAM17 inh: -3

Assay outcomes as filed in PubChem.
